Results from PubChem BioAssay (EPA / NIEHS).
Results filed as inconclusive are left out. The source holds several records for some structures; these can differ, active in one and inactive in another. Activity calls are given as the source filed them. Rule for the calls, unless noted: active = hit-call score of the fitted dose curve at least 0.9, where 1 is the maximum; inactive = score below 0.9.

How the values were obtained:
[1] = read-out: Pyruvate Dehydrogenase Kinase 4 (PDK4), PDK4 (gene 5166); experiment: LTEA_HepaRG_PDK4: Life Technologies and Expression Analysis (LTEA) Assay for Pyruvate Dehydrogenase Kinase 4 (PDK4) using HepaRG (AID 2283525); conditions: mRNA level, 48 h; actives raise or lower the signal
In short: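 In this multiplexed human HepaRG expression assay, cells are treated 48 h with test chemicals across an eight-point range starting at 100 uM. PDK4 mRNA changes, normalized to ACTB/GAPDH/POLR2A, are fitted in both directions relative to vehicle.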

[2] = read-out: NAD(P)H dehydrogenase [quinone] 1 (NQO1), NQO1 (gene 1728); experiment: LTEA_HepaRG_NQO1: Life Technologies and Expression Analysis (LTEA) Assay for NAD(P)H dehydrogenase [quinone] 1 (NQO1) using HepaRG (AID 2283526); conditions: mRNA level, 48 h; actives raise or lower the signal
In short: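 Differentiated human HepaRG cells in serum-free induction medium, dosed in duplicate for 48 h at 8 half-log concentrations up to 100 uM in 0.5% DMSO. NQO1 mRNA by qRT-PCR normalized to ACTB, GAPDH, POLR2A; bidirectional fit versus DMSO baseline.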

[3] = read-out: Nuclear factor erythroid 2-related factor 2 (Homo sapiens) (UniProt Q16236); experiment: LTEA_HepaRG_NFE2L2: Life Technologies and Expression Analysis (LTEA) Assay for Nuclear factor erythroid 2-related factor 2 (NFE2L2) Transcription Factor using HepaRG (AID 2283527); conditions: mRNA level, 48 h; actives raise or lower the signal
In short: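 Transcript level of NFE2L2 is the read-out, measured by microfluidic TaqMan qRT-PCR and normalized to three housekeeping genes. Human HepaRG cultures received test chemical for 48 h at up to 100 uM in half-log steps. Gain or loss of signal is fitted relative to 0.5% DMSO.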

[4] = read-out: succinate dehydrogenase complex iron sulfur subunit B (SDHB), SDHB (gene 6390); experiment: LTEA_HepaRG_SDHB: Life Technologies and Expression Analysis (LTEA) Assay for succinate dehydrogenase complex iron sulfur subunit B (SDHB) using HepaRG (AID 2283528); conditions: mRNA level, 48 h; actives raise or lower the signal
In short: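 HepaRG cells (~100,000/well, plated 48 h) exposed in duplicate for 48 h in serum-free induction medium to 8-point half-log series from 100 uM in 0.5% DMSO; mRNA by qRT-PCR normalised to ACTB, GAPDH, POLR2A; bidirectional fit versus DMSO.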

[5] = read-out: Signal transducer and activator of transcription 3 (Homo sapiens) (UniProt P40763); experiment: LTEA_HepaRG_STAT3: Life Technologies and Expression Analysis (LTEA) Assay for Signal transducer and activator of transcription (STAT3) using HepaRG (AID 2283529); conditions: mRNA level, 48 h; actives raise or lower the signal
In short: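 Read-out is STAT3 mRNA level by qRT-PCR, normalized to three housekeeping genes, in human HepaRG liver cells treated for 48 h. Concentrations ran from 100 uM downward in half-log steps; curves were fitted for gain or loss relative to 0.5% DMSO.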

[6] = read-out: solute carrier (SLCO1B1), SLCO1B1 (gene 10599); experiment: LTEA_HepaRG_SLCO1B1: Life Technologies and Expression Analysis (LTEA) Assay for solute carrier (SLCO1B1) using HepaRG (AID 2283530); conditions: mRNA level, 48 h; actives raise or lower the signal
In short: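 Differentiated human HepaRG cells, plated 48 h, switched to serum-free induction medium and exposed in duplicate for 48 h to 8 half-log concentrations (top 100 uM) in 0.5% DMSO. SLCO1B1 mRNA by TaqMan qRT-PCR, normalized to ACTB/GAPDH/POLR2A.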

[7] = read-out: sulfotransferase 2A1 (SULT2A1), SULT2A1 (gene 6822); experiment: LTEA_HepaRG_SULT2A1: Life Technologies and Expression Analysis (LTEA) Assay for sulfotransferase 2A1 (SULT2A1) using HepaRG (AID 2283531); conditions: mRNA level, 48 h; actives raise or lower the signal
In short: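 Differentiated human HepaRG cells in serum-free induction medium were exposed for 48 h to eight half-log concentrations (top 100 uM, 0.5% DMSO). SULT2A1 mRNA was measured by qRT-PCR, normalized to ACTB, GAPDH and POLR2A, and fitted bidirectionally against DMSO.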

[8] = read-out: Transforming Growth Factor (TGFA), TGFA (gene 7039); experiment: LTEA_HepaRG_TGFA: Life Technologies and Expression Analysis (LTEA) Assay for Transforming Growth Factor (TGFA) using HepaRG (AID 2283532); conditions: mRNA level, 48 h; actives raise or lower the signal
In short: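 HepaRG (human liver line), 48 h exposure, 8 conc. half-log down from 100 uM, 0.5% DMSO vehicle, duplicates; serum-free induction medium. TGFA mRNA by TaqMan qRT-PCR, ACTB/GAPDH/POLR2A normalization; gain/loss fit vs DMSO.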

[9] = read-out: Transforming Growth Factor (TGFB1), TGFB1 (gene 7040); experiment: LTEA_HepaRG_TGFB1: Life Technologies and Expression Analysis (LTEA) Assay for Transforming Growth Factor (TGFB1) Transporter using HepaRG (AID 2283533); conditions: mRNA level, 48 h; actives raise or lower the signal
In short: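 Differentiated human HepaRG cells in serum-free induction medium were exposed in duplicate for 48 h to eight concentrations (top 100 uM, half-log steps, 0.5% DMSO). TGFB1 mRNA was quantified by qRT-PCR, normalized to ACTB, GAPDH, POLR2A, and fitted bidirectionally against DMSO.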

TIMP1, TIMP1 (gene 7076) = experiment: LTEA_HepaRG_TIMP1: Life Technologies and Expression Analysis (LTEA) Assay for TIMP1 using HepaRG (AID 2283534); conditions: mRNA level, 48 h; actives raise or lower the signal
In short: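 Differentiated human HepaRG cells in serum-free induction medium were exposed 48 h to chemicals (8 half-log concentrations, top 100 uM, 0.5% DMSO). TIMP1 mRNA was quantified by TaqMan qRT-PCR, normalized to ACTB/GAPDH/POLR2A; bidirectional fit versus DMSO.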

[10] = read-out: Tumor necrosis factor receptor 1 (TNFRSF1A), TNFRSF1A (gene 7132); experiment: LTEA_HepaRG_TNFRSF1A: Life Technologies and Expression Analysis (LTEA) Assay for Tumor necrosis factor receptor 1 (TNFRSF1A) using HepaRG (AID 2283535); conditions: mRNA level, 48 h; actives raise or lower the signal
In short: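 Differentiated human HepaRG cells were exposed in duplicate for 48 h in serum-free induction medium to eight concentrations (top 100 uM, half-log steps, 0.5% DMSO). TNFRSF1A mRNA was quantified by qRT-PCR, normalized to ACTB, GAPDH and POLR2A, then fitted bidirectionally against DMSO.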

[11] = read-out: Thyroid Hormone Responsive (THRSP), THRSP (gene 7069); experiment: LTEA_HepaRG_THRSP: Life Technologies and Expression Analysis (LTEA) Assay for Thyroid Hormone Responsive (THRSP) using HepaRG (AID 2283536); conditions: mRNA level, 48 h; actives raise or lower the signal
In short: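 mRNA induction or loss relative to 0.5% DMSO vehicle was fitted bidirectionally across an eight-point curve whose highest exposure was 100 uM. Human HepaRG liver cells received chemicals in duplicate over 48 h before RNA extraction.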

[12] = read-out: Cellular tumor antigen p53 (Homo sapiens) (UniProt P04637); experiment: LTEA_HepaRG_TP53: Life Technologies and Expression Analysis (LTEA) Assay for Tumor Protein P53 (TP53) using HepaRG (AID 2283537); conditions: mRNA level, 48 h; actives raise or lower the signal
In short: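 Differentiated HepaRG cells in serum-free induction medium exposed 48 h in duplicate to 8 half-log concentrations, top 100 uM, 0.5% DMSO. TP53 mRNA by TaqMan qRT-PCR (Fluidigm), normalized to ACTB, GAPDH, POLR2A; fitted bidirectionally versus DMSO.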

[13] = read-out: UDP glucuronosyltransferase (UGT1A1), UGT1A1 (gene 54658); experiment: LTEA_HepaRG_UGT1A1: Life Technologies and Expression Analysis (LTEA) Assay for UDP glucuronosyltransferase (UGT1A1) using HepaRG (AID 2283538); conditions: mRNA level, 48 h; actives raise or lower the signal
In short: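 HepaRG cells, 0.5% DMSO vehicle, 48 h exposure in serum-free induction medium to 8-point half-log series topping at 100 uM, in duplicate. UGT1A1 mRNA by Fluidigm qRT-PCR, normalized to ACTB/GAPDH/POLR2A; bidirectional fit versus DMSO.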

[14] = read-out: UDP glucuronosyltransferase (UGT1A6), UGT1A6 (gene 54578); experiment: LTEA_HepaRG_UGT1A6: Life Technologies and Expression Analysis (LTEA) Assay for UDP glucuronosyltransferase (UGT1A6) using HepaRG (AID 2283539); conditions: mRNA level, 48 h; actives raise or lower the signal
In short: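 Human HepaRG cells were dosed for 48 h in serum-free induction medium with 0.5% DMSO vehicle, eight-point half-log series from 100 uM, in duplicate. UGT1A6 mRNA was measured by qRT-PCR, normalized to ACTB, GAPDH, POLR2A, and fitted bidirectionally against DMSO.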

[15] = read-out: X-box binding protein 1 (XBP1), XBP1 (gene 7494); experiment: LTEA_HepaRG_XBP1: Life Technologies and Expression Analysis (LTEA) Assay for X-box binding protein 1 (XBP1) using HepaRG (AID 2283540); conditions: mRNA level, 48 h; actives raise or lower the signal
In short: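 Differentiated human HepaRG cells in serum-free induction medium were exposed in duplicate for 48 h to eight half-log concentrations up to 100 uM in 0.5% DMSO. XBP1 mRNA was quantified by qRT-PCR, normalised to ACTB, GAPDH and POLR2A, with bidirectional fitting against DMSO.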

[16] = LTEA_HepaRG_LDH_cytotoxicity: Cytotoxicity Assessment in the Life Technologies and Expression Analysis (LTEA) Assay (AID 2283563; active = hit-call score of the fitted dose curve at least 0.9, where 1 is the maximum;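 for AC50: LDH activity released into spent culture medium as a marker of cell death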)
In short: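 Differentiated human HepaRG cells, plated 48 h beforehand, were switched to serum-free induction medium and exposed for 48 h to eight half-log concentrations (top 100 uM) in 0.5% DMSO. LDH was measured in spent medium; activity was fitted relative to DMSO vehicle.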

[17] = ATG_XTT_Cytotoxicity: Cytotoxicity Assessment in the Attagene TRANS-FACTORIAL HepG2 Assay (AID 2283584; active = hit-call score of the fitted dose curve at least 0.9, where 1 is the maximum)
In short: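 HepG2 human liver cells, transiently transfected with multiple GAL4-UAS reporter units, were dosed and read at 24 h by XTT as cell number. Loss of signal was fitted relative to DMSO negative control baseline.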

[18] = TOX21_p53_BLA_p2_viability: Viability Assessment in the Tox21 HCT-116 p53 Agonism Beta-lactamase Assay, Phase 2 (AID 2283591; active = hit-call score of the fitted dose curve at least 0.9, where 1 is the maximum;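 note: compound exposure lasted 16 h at 37 °C; actives lower the ATP signal meaning cytotoxicity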)
In short: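 Cytotoxicity readout: CellTiter-Glo ATP luminescence, 30 min at room temperature, after the beta-lactamase read. Cells were HCT116 exposed 16 h at 37C to compounds pin-transferred at 217-fold dilution from DMSO stocks.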

[19] = target: Cellular tumor antigen p53 (Homo sapiens) (UniProt P04637); experiment: TOX21_p53_BLA_p2_ratio: Tox21 HCT-116 p53 Agonism Beta-lactamase Assay, Ratio, Phase 2 (AID 2283592; active = hit-call score of the fitted dose curve at least 0.9, where 1 is the maximum)
In short: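 HCT116 cells carrying a p53-responsive beta-lactamase reporter were plated, incubated 5 h at 37C, then dosed with compounds in DMSO (217-fold dilution) for 16 h. CCF4-AM substrate was added for 2 h at room temperature; the 460/530 nm emission ratio gave gain-of-signal activity relative to DMSO.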

Measured: AC50

Sequence of Nuclear factor erythroid 2-related factor 2 (Homo sapiens) (Q16236 whole entry, looked up): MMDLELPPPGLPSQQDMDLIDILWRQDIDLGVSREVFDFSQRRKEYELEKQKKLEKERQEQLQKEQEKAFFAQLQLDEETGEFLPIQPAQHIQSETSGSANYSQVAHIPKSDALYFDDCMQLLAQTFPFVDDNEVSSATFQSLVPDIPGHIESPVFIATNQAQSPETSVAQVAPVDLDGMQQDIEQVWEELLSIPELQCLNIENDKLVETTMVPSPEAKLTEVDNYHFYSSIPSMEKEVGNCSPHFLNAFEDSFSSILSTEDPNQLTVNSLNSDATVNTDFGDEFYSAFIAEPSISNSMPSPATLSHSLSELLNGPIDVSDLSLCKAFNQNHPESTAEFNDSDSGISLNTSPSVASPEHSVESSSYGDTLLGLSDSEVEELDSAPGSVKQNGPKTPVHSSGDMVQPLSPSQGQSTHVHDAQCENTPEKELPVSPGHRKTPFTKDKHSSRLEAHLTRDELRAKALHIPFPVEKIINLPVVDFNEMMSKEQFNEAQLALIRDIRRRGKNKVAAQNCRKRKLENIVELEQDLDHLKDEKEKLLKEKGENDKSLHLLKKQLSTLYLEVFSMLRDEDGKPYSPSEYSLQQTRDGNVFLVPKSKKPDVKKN
Sequence of Cellular tumor antigen p53 (Homo sapiens) (P04637 whole entry, looked up): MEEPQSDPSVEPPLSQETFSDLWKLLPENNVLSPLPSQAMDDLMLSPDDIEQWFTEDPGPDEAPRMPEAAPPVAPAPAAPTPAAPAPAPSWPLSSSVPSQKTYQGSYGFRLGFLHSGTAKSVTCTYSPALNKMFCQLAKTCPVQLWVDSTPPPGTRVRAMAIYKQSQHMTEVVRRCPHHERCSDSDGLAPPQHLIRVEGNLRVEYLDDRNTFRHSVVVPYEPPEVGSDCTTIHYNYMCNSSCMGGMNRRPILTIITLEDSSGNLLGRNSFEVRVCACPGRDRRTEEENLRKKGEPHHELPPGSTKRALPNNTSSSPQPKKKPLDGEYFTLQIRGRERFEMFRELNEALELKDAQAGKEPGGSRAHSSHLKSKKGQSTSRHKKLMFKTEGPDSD
Sequence of Signal transducer and activator of transcription 3 (Homo sapiens) (P40763 whole entry, looked up): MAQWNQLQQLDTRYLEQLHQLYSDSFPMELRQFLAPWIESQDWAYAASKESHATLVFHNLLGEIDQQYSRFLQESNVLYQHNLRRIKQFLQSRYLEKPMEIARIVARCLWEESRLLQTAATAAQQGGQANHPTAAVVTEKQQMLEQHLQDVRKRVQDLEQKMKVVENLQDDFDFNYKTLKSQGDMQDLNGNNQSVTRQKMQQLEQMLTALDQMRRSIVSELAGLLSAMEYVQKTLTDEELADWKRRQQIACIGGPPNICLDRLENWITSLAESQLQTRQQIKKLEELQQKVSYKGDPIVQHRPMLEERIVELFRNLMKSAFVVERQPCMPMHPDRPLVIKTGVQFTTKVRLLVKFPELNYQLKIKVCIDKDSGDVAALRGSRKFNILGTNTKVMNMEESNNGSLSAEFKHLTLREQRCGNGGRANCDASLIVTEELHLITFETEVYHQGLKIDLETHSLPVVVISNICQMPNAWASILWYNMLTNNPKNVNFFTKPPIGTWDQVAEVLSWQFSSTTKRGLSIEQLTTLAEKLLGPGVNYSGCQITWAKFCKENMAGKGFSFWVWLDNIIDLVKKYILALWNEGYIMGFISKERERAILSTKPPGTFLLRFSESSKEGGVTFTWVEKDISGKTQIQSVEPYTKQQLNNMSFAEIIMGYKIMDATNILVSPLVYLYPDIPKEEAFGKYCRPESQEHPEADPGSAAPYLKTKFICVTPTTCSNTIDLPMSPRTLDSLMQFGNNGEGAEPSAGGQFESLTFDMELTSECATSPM

O=C(O)C(F)(F)C(F)(F)C(F)(F)C(F)(F)C(F)(F)C(F)(F)C(F)(F)C(F)(F)F
inactive: [2] | [4] | [5] | TIMP1, TIMP1 (gene 7076) | [10] | [15] | [17] | [19]
active: [1] 32.8 µM | [3] 74.9 µM | [6] 90.8 µM | [7] 77.4 µM | [8] 67.1 µM | [9] 73.5 µM | [11] 58.6 µM | [12] 60.4 µM | [13] 85.4 µM | [14] 82.9 µM | [16] 78.6 µM | [18] 85.3 µM

CC(C)(c1ccccc1)c1ccc(O)cc1
active: [11] 78.2 µM | [16] 76.7 µM | [18] 80.1 µM | [19] 74 µM
inactive: [1] | [2] | [3] | [5] | [6] | [7] | [8] | [9] | TIMP1, TIMP1 (gene 7076) | [10] | [12] | [13] | [14] | [15] | [17] | [18] | [19]

O=C(O)C(F)(F)C(F)(F)C(F)(F)C(F)(F)C(F)(F)C(F)(F)C(F)(F)C(F)(F)C(F)(F)F
active: [1] 25.7 µM | [4] 88.9 µM | [5] 79.3 µM | [6] 61.8 µM | [7] 35.7 µM | [8] 23.4 µM | [9] 23.3 µM | TIMP1, TIMP1 (gene 7076) 91.7 µM | [10] 78 µM | [11] 15.6 µM | [13] 36.2 µM | [14] 38.6 µM | [16] 63.4 µM
inactive: [2] | [3] | [15] | [17] | [18] | [19]

N#Cc1ccc(N(CC(N)=O)CC(F)(F)F)cc1C(F)(F)F
active: [11] 0.103 µM | [13] 22.6 µM
not listed: [17] | [19]
inactive: all other assays above

CCOCCOC(C)=O
inactive: all assays above

c1ccc(-c2ccccc2)cc1
not listed: [17]
inactive: all other assays above
